# Compound activity as filed in PubChem.
# Shown are actives, neighbours in structure and some others; about 4.7% of the full set was active somewhere.
# DRD3 antagonist: D3 dopamine receptor (human) antagonism; P35462; D3R cells, DiscoveRx beta-arrestin luminescence, antagonist mode; active compounds read low; 360,000 compounds, 2.5% hits; max response, negative = inhibition, %; in the data active means max response below about -50%; inconclusive means no clear call, values can overlap the other calls
# Target sequence (P35462 whole entry, looked up): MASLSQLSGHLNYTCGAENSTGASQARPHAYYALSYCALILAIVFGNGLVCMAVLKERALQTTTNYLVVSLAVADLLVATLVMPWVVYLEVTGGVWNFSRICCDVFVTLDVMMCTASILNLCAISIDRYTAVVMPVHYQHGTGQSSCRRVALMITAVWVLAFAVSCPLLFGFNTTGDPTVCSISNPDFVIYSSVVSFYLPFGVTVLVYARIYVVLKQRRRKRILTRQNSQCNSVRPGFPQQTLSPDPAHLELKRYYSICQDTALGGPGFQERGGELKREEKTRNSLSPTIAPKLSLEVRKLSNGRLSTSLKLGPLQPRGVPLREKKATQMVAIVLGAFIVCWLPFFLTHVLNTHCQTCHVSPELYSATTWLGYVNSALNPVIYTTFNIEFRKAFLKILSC
#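 Cells plated overnight at 1500 cells/well, then exposed to library compounds with dopamine controls for 90 minutes at 37 degrees C. DiscoveRx reagent added for 30–60 minutes at room temperature; luminescence read, quantitative HTS format.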
# S2 tox: viability counter-screen for ATXN expression inhibitors; S2 cells (HEK-293 line with an ATXN2-luciferase reporter) viability, CellTiter-Fluor protease fluorescence, 24 h; Potency, µM (titrated, usually from 56.7 µM), most hits filed as cytotoxic; 400,000 compounds, 0.49% hits; further: nearly all actives have a fitted effect of over 40% in size
# HepG2 viability: HepG2 cytotoxicity, counter-screen for TGF-b inhibitors. HepG2 CAGA-GFP viability, ATP luminescence, 18 h. Potency, µM (doses to about 46.1 µM), hits mostly cytotoxic. 410,000 compounds, 0.76% hits. AID 588856
#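 HepG2 CAGA-GFP cells (1000/well, DMEM with 1% FBS) received compound, then TGF-beta at 500 pg/mL final, and were incubated 18 hours at 37 degrees C. Viability was read by CellTiter-Glo luminescence. Media-only wells were set as complete cell-killing and DMSO as no toxicity.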
# D3 ag: D3 dopamine receptor (human) agonism. P35462. D3R DiscoveRx beta-arrestin cells, luminescence, 90 min. max activation, %. 410,000 compounds, 0.58% hits; in the data active means max activation above about 30%
#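 Agonist mode: compounds and dopamine controls were applied to plated cells for 90 min at 37 degrees C after an overnight attachment at 1500 cells/well. Luminescent read-out followed 30 - 60 minutes at room temperature with DiscoveRx detection reagent.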
# ATXN2 expr inh: reduces ATXN2 reporter expression in HEK-293 cells; HEK-293 ATXN2-luciferase reporter, luminescence, 24 h; 360,000 compounds, 0.72% hits; AID 1745845; Potency, µM (highest dose often 57 µM), usual class: inhibitors; further: nearly all actives have a fitted effect of over 55% in size
#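 qHTS (up to 57 uM final) was run with 24 h compound exposure of reporter cells at 37 °C. Each well was multiplexed: SteadyGlo luminescence measured ATXN2-luciferase expression after a fluorogenic Gly-Phe-AFC viability readout (25 uM final).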
# TGFb SMAD3 inh: inhibitors of TGF-b signaling. Potency, µM (doses to about 46.1 µM), hits mostly inhibitors. AID 588855. 410,000 compounds, 1.2% hits. HepG2 CAGA-GFP TGF-b/SMAD3 reporter, GFP fluorescence, 18 h; TGF-beta stimulated, 500 pg/mL final; further: nearly all actives have a fitted effect of over 65% in size
#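 Per well, imaged GFP fluorescence of HEPG2 CAGA-GFP cells gives the signal; cells get compound, then TGF-beta (500 pg/mL final), 18 h at 37 degrees C; %Activity versus -TGF-beta and +DMSO controls.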
# Numbers stand for hits; 0 = inactive; ? = inconclusive; - = no result given; ! = repeats disagree; [ ] = dose if it differs, or a comment. Unless noted, the call rests on the fitted dose curve; in most records, active means well fitted curve in the direction sought with a large enough effect; inconclusive means small, poorly fitted or top-dose-only effect, or another doubt; inactive means no such curve, though single readings can be large; an effect the other way counts as inactive or inconclusive.
SMILES,DRD3 antagonist,S2 tox,HepG2 viability,D3 ag,ATXN2 expr inh,TGFb SMAD3 inh
CSc1ccc(OC2(C)CCN(Cc3ccc(-c4ccccn4)cc3)C2)cc1 (stereo unspecified),-55,0,0,0,0,0
Brc1cccc(OCCCNC2CCCC2)c1,-91.3,0,0,0,0,0
O=C(Nc1ccc(-c2nc3ccccc3o2)cc1)c1cc(-n2cnnc2)ccc1Cl,0,?,0,0,?,0
CCCCC(c1nnnn1CCOC)N1CCN(CC)CC1 (stereo unspecified),-68,0,0,0,0,0
COc1ccc(-c2cc(C(F)(F)F)n3nc(C(=O)Nc4cc(Cl)cc(Cl)c4)cc3n2)cc1,-,0,0,0,0,0
CCOC(=O)N1CCN(C(=O)c2ccc(-c3ccccc3OC)nc2N2CCC(N3CCCC(CO)C3)CC2)CC1 (stereo unspecified),-,0,-,-,-,-
CC1CCC(N2CCN(S(=O)(=O)Cc3ccccc3)CC2)CC1 (stereo unspecified),0,0,0,0,0,0
CCOc1ccc(-n2c(=O)cc(N3CCN(c4ccc(F)cc4)CC3)[nH]c2=O)cc1,-114.4,0,0,0,0,0
CN1/C(=C\C=[N+](C)c2ccccc2)C(C)(C)c2ccccc21,0,11µM,0,0,7.1µM,0
O=[N+]([O-])c1cccc(C=NNc2ccc3ccccc3n2)c1O,-54.4,?,0,0,?,?
CCNC(=S)NC1CC2CCCC(C1)N2Cc1ccco1 (stereo unspecified),0,0,0,0,0,0
Cc1ccc(CCNC(=O)c2cc3sccc3n2Cc2ccc(C)cc2)cc1,-,0,0,0,0,0
OCCC1CN(Cc2cc3c(cc2Cl)OCO3)CCN1C1CCCC1 (stereo unspecified),-53,0,0,0,-,0
CCN1CCN(CCCNC(=O)c2cc3sccc3n2CC)CC1,0,0,0,0,0,0
C=C1C=C(C(F)F)n2ncc(C(=O)N3CCCCC3)c2N1,-,-,0,-,-,0
O=C(COC(=O)Cc1n[nH]c(=O)c2ccccc12)NNC(=O)c1ccc(Cl)cc1,-131,?,0,0,0,?
Cc1cc(=O)c2c(O)c3c(O)cc(=O)c4c3c3c(cc(O)c1c23)C(C)(C)C=4O,-,0,-,0,27µM!,-
COc1ccccc1C1CCN(C(=O)c2ccccc2)CC1,0,0,0,0,0,0
O=C1NC(Cc2ccc(O)cc2)c2nc3cc(F)ccc3c(=O)n2-c2cc3ccccc3cc21 (stereo unspecified),0,?,0,0,?,20µM
COc1ccccc1NC(=O)CN1CCC(C(=O)c2ccc(F)cc2)CC1,-70.3,0,0,0,0,0
COc1ccc(C(=O)OCCN2CCCCC2)cc1,-78,0,0,0,0,0
CCc1nc2ccc(C(=O)NCCOc3ccc(OC)cc3)cn2c1N(C)CCCc1ccccc1,0,?,0,0,?,14µM
COCCN(C)C(=O)c1cnn(-c2ncc3c(n2)-c2ccccc2CCC3)c1C1CC1,-,0,-,-,-,-
COc1cc2[nH]c(=S)nc(NCCCOC(C)C)c2cc1OC,-78,0,0,0,?,0
CCc1ccc(-c2nc3cc(NC(=O)c4cc5ccccc5cc4OC)ccc3o2)cc1,-,0,0,0,0,0
SMILES,DRD3 antagonist,S2 tox,HepG2 viability,D3 ag,ATXN2 expr inh,TGFb SMAD3 inh
O/N=C/CCn1c(=S)sc2ccccc21,-50.6,0,0,0,0,0
Cc1ccc(CN2CCC(c3cc(-c4cccs4)n[nH]3)CC2)cc1,-78,0,0,0,0,0
CCc1ccc2[nH]c(=O)c(CN(Cc3cccs3)Cc3nnnn3Cc3ccccc3)cc2c1,-,-,0,-,-,?
Cc1cccc(C(=O)N/N=C/c2coc3ccccc3c2=O)c1,0,0,0,0,0,0
COc1cc(CNCCCN2CCOCC2)cc(Br)c1OCc1ccc(Cl)cc1,0,-,0,0,21µM,?
CC(C)(C)[C@@H]1COC(=O)[C@H](Cc2ccc(F)cc2)CC/C=C\C[C@H](CC(=O)N(CCO)Cc2ccccc2)C(=O)N1,0,?,0,0,?,?
CCOc1ccccc1NC(=O)CSc1nnnn1Cc1ccccc1,-59,0,0,0,0,0
O=C(NN1C(=O)NC2(CCCCC2)C1=O)c1ccc(-c2ccccc2Cl)o1,-52,0,0,0,0,0
O=C(c1ccccc1)N1CCN(CCc2ccccc2)CC1,0,0,0,0,0,0
COc1ccccc1NC(=S)NNC(=O)c1cc(C)n(C)n1,-50,0,0,0,0,0
CCOc1ccc(NC(=O)c2nc(S(=O)(=O)Cc3ccccc3F)ncc2Cl)cc1,-,-,6.3µM,0,-,3.2µM
Cc1ccc(OCCCNC2CCCC2)cc1,0,0,0,0,-,0
CCOc1ccc(CCNC(=O)c2ccc(CS(=O)(=O)c3ccccc3C)o2)cc1OCC,-,0,0,0,0,0
CCN1CCN(CCCNC(=O)Cn2c(-c3cccs3)cc3cc(F)ccc32)CC1,-,?,0,0,0,0
CCOc1ccc2oc(=O)cc(CN3CCN(C(=O)c4cccc(F)c4)CC3)c2c1,-,-,0,0,-,0
CCc1ccc(S(=O)(=O)c2nnn(-c3ccc(F)cc3)c2N)cc1,-,-,0,0,-,?
O=C(COC(=O)C1(c2ccccc2F)CCCC1)NC1CCS(=O)(=O)C1 (stereo unspecified),-61.8,0,0,0,0,0
COc1ccccc1C1CCN(Cc2cccc(C(=O)N3CCC(O)CC3)c2)CC1,-110,0,0,0,-,0
CCCCOc1c(Cl)cc(C(=O)N(Cc2ccc(C)o2)C2CCS(=O)(=O)C2)cc1Cl (stereo unspecified),-,?,0,0,0,?
CCSc1ccc(-c2nn(-c3ccccc3)cc2/C=C(/C#N)C(=O)NCCCOC)cc1,0,-,0,37,0,0
COc1ccc(C(CNC(=O)COc2ccc(Cl)cc2C)N2CCCCC2)cc1 (stereo unspecified),0,0,0,0,0,0
Cc1ccsc1CN1CCc2nnc(CCNC(=O)c3ccc(F)cc3)n2CC1,-,0,-,-,-,-
CN(C)c1ccc(C=c2c3ccccc3n3c2cc(-c2ccccc2)[n+]3C)cc1,?,6µM,7.9µM,0,?,?
COc1ccc(OC)c(CN2CCCC(n3cc(C(=O)N4CCCCC4)nn3)C2)c1 (stereo unspecified),-,0,-,-,-,-
COc1cccc(CN2CCN(C(=O)c3ccco3)CC2)c1,0,0,0,37,0,0
COC(=O)c1[nH]c2cccc(OC)c2c1NC(=O)CCN1CCN(c2ccccc2OC)CC1,-90.2,0,0,0,0,0
